Screens deposited in PubChem BioAssay by The Scripps Research Institute Molecular Screening Center.
Only some compounds are listed: those with a hit (about 1.1% of all), similar ones and a draw of the others.
NCOA3 inh: inhibits human SRC3 coactivator; HEK293 GAL4-SRC3 luciferase reporter, luminescence; 0.17% of 360,000 active; Q9Y6Q9; AID 588352; inhibition, % at 3.6 µM;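 active = inhibition above a per-campaign cutoff, the mean of all compounds plus 3 SD, cut at about 60% in these data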;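 also: higher means less SRC3-driven luciferase light from the GAL4 reporter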
GalR3 antagonist: human GalR3 antagonism | O60755 | HEK293 GalR3-CNG cAMP membrane potential fluorescence; galR3 body fused to GalR1 C-terminus | inhibition, % at 3 µM | 0.44% of 360,000 active | AID 651719;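 active = inhibition above the screen-wide average plus 3 SD, cut at about 13% in these data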;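 also: forskolin and galanin both at EC90 stimulate the cells; cAMP rise reported by CNG channel membrane potential dye signal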
NR5A2 inv ag: NR5A2 inverse agonism in reporter assay. AID 602396. inhibition, % at 3.6 µM. O00482. HEK293T StAR-luciferase reporter, LRH-1 transfected, 24 h. 0.13% of 360,000 active;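 active = inhibition above the mean inhibition of all tested compounds plus 3 SD, cut at about 73% in these data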
SRC1 inh: inhibits human SRC1 coactivator; Q15788; HEK293 GAL4-SRC1 luciferase reporter, luminescence; inhibition, % at 3.6 µM; 0.12% of 360,000 active; AID 588354;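 active = inhibition above the campaign mean plus 3 SD, with each screening campaign given its own cutoff, cut at about 60% in these data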
NR2F2 inh: inhibitors of human COUP-TFII (NR2F2); HEK293T NGFI-A luciferase reporter, luminescence; 0.7% of 370,000 active; P24468; inhibition, % at 8.6 µM;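 active = inhibition above a per-plate cutoff, mean inhibition of test wells between control levels plus 3 SD, cut at about 38% in these data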;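 also: cells cotransfected with COUP-TFII expression vector driving the NGFI-A reporter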
NCOA2 inhibitor: inhibits human steroid receptor coactivator 2. Q15596. HEK293 GAL4-SRC2 luciferase reporter, luminescence. inhibition, % at 9 µM. 0.17% of 370,000 active. AID 651957;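 active = inhibition above the mean inhibition of all tested compounds plus 3 SD, set per campaign, cut at about 52% in these data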
Gal4-VP16 ctr: VP16 inhibition counter-screen for COUP-TFII; shares compounds with NR2F2 inh; 25% of 2,500 active; HEK293 Gal4-VP16 luciferase reporter, luminescence; inhibition, % at 8.5 µM; in the data active = inhibition above about 13%
COUP-TFII conf: confirmation of human COUP-TFII (NR2F2) inhibitors. shares compounds with NR2F2 inh. HEK293 NGFI-A luciferase reporter, luminescence. 45% of 2,500 active. inhibition, % at 8.5 µM;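 active = mean inhibition over three repeats above a set limit taken from the earlier primary screen, cut at about 38% in these data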
A number is an active result; - = inactive; . = no result shown; ! = not confirmed by another sample.

SMILES | NCOA3 inh | GalR3 antagonist | NR5A2 inv ag | SRC1 inh | NR2F2 inh | NCOA2 inhibitor | Gal4-VP16 ctr | COUP-TFII conf
Cn1c(CN2CCCC2)nc2cc(NC(=O)c3ccc(Cl)cc3)ccc21 | - | - | - | - | - | - | . | .
O=C(Nc1ccc(N2CCCCCC2)cc1)c1cccc(S(=O)(=O)N2CCOCC2)c1 | - | - | - | - | 46.0 | - | - | 38.3
COc1cc(C=Nc2c(C)cc(C)cc2C)ccc1OC(C)=O | - | - | - | - | 50 | - | - | -
O=C(Nc1nc(-c2cccs2)cs1)c1ccc(S(=O)(=O)N2CCCC2)cc1 | - | - | - | - | - | - | . | .
COC(=O)Cn1nc(-c2ccccc2)c2cccc(C(F)(F)F)c21 | . | . | . | . | - | . | . | .
CCN(CC)S(=O)(=O)c1cccc(NC(=O)c2ccc(-n3nc(C)cc3C)cc2)c1 | - | - | - | - | 65 | - | - | -
O=C(N/N=C/c1ccc([N+](=O)[O-])o1)c1ccc2c(c1)OCO2 | - | - | - | - | 54 | 67 | 45 | 44
O=S(=O)(c1ccc(F)c(F)c1F)N1CCN(c2ncnc3sccc23)CC1 | - | - | - | - | 40.3 | - | - | -
Cc1ccc(OCCN2CCN(C(=O)CCC(=O)Nc3nnc(CC(C)C)s3)CC2)cc1 | - | - | - | - | 56.1 | - | - | -
COC(=O)[C@]12C[C@H](CC(=O)NCCCN3CCCC3=O)C(=O)N(Cc3cccc4ccccc34)C1=C[C@H](C1CCCC1)O[C@@H]2C | . | . | . | . | - | - | . | .
OC1(C#Cc2c(-c3ccsc3)sc3ccccc23)CCCCC1 | . | - | . | . | - | - | . | .
CCOc1ccc2[nH]c3c(NCCc4ccc(OC)c(OC)c4)ncnc3c2c1 | - | - | - | - | 49.3 | - | - | -
Nc1cccc(-c2cc3ccccc3oc2=O)c1 | - | - | - | - | 57 | - | - | -
CC(C)(C)c1ccc(C(=O)O/N=C(\N)c2ccccc2)cc1 | 82 | - | - | 82 | 86 | 80 | 66 | 91
O=C(CCCc1nc(-c2ccccc2)no1)NC1CCCC1 | - | - | - | - | - | - | . | .
CCCCC(=O)N1CCN(C(=O)c2ccc3c(c2)nc(C)n3C2CCCC2)CC1 | . | . | . | . | - | - | . | .
COC(=O)N1CCCC1c1cccc2[nH]cc(C)c12 (stereo not drawn) | . | . | . | . | - | - | . | .
O=C(c1cc(COc2cccc(C(F)(F)F)c2)on1)N1CCC(c2ccncc2)CC1 | - | - | - | - | 46 | - | - | -
O=C(Nc1nc(-c2ccc(S(=O)(=O)N3CCOCC3)cc2)cs1)c1ccccc1 | - | - | - | - | 67.7 | - | 18.1! | 37.5
COc1cc(-c2c(C(=O)c3ccccc3)[nH]c(N)c2C(N)=O)ccc1O | . | . | . | . | - | . | . | .
CC(=O)O[C@H]1[C@H](OC(C)=O)C[C@]2(OC(C)=O)C[C@H]1OC2=O | . | . | . | . | - | . | . | .
Cc1nn(C)c(C)c1N1C(=O)c2cccc3c(N)ccc(c23)C1=O | - | - | - | - | - | - | . | .
CN1/C(=C\C=C2/SC(=S)NC2=O)C(C)(C)c2ccccc21 | - | - | - | - | 42 | - | 14 | -
Cc1cc(C)n(-c2ccc(C(=O)Nc3ccc(C)c(S(=O)(=O)N4CCOCC4)c3)cc2)n1 | - | - | - | - | 50.6 | - | - | -
C#CCN(C[C@@H]1[C@@H](OC(=O)NCC2CCCCC2)[C@@H](OC(=O)NCC2CCCCC2)Cn2c(=O)ccc(=O)n21)S(=O)(=O)c1ccc(C)cc1 | - | - | - | - | 54 | - | 45 | 57
SMILES | NCOA3 inh | GalR3 antagonist | NR5A2 inv ag | SRC1 inh | NR2F2 inh | NCOA2 inhibitor | Gal4-VP16 ctr | COUP-TFII conf
O=C(Nc1cccc(-c2ccc(N3CCCCC3)nn2)c1)C(F)(F)F | - | - | - | - | - | - | . | .
C=Cc1ccc(C(=O)N(Cc2ccc(F)cc2)C(C(=O)N(C)C2CCCC2)c2ccc(OC)c(OC)c2)cc1 (stereo not drawn) | . | . | . | . | - | - | . | .
N#CCC[C@@H]1CC[C@]2(CCCN(C(=O)c3cccnc3)C2)O1 | . | . | . | . | - | - | . | .
OC(c1ccc(F)c(F)c1)c1nc(-c2cccs2)cs1 (stereo not drawn) | - | - | - | - | - | - | . | .
CC(=O)CCSc1ncnc2sc(-c3ccccc3)cc12 | - | - | - | - | - | - | . | .
COCCn1c(C)cc(C(=O)COC(=O)c2cc3c(s2)CCC3)c1C | - | - | - | - | - | - | . | .
Cc1ccc2c(c1)C1CS(=O)(=O)N(CCc3ccccc3)C(=O)N1C2 (stereo not drawn) | . | . | . | . | - | - | . | .
CCN(CC(=O)NCCCN1CCOCC1)S(=O)(=O)c1ccc(Cl)cc1 | - | - | - | - | - | - | . | .
Cc1ccc(/C=N/Nc2ccc(C(=O)O)cc2)s1 | - | - | - | - | 41 | - | - | -
COC(=O)Cc1ccc(NC(=O)c2ccc(C(C)(C)C)cc2)cc1 | - | - | - | - | 94.7 | 83.2 | 83.1 | 93.5
Cc1ccc2nc(SCC(=O)Nc3cc(C(F)(F)F)ccc3N3CCOCC3)[nH]c2c1 | - | - | - | - | - | - | . | .
CC(C)(C)SCCNC(=O)/C=C/c1ccc(F)cc1 | - | - | - | - | - | - | . | .
CC(=O)CC[C@H]1CC[C@]2(CCCN(C(=O)c3ccno3)C2)O1 | . | . | . | . | - | - | . | .
O=C(Nc1ccc(NS(=O)(=O)c2ccccc2)cc1)c1ccc(Cl)cc1 | - | - | - | - | - | - | . | .
COC(=O)[C@]12C[C@H](CC(=O)NCC34CC5CC(CC(C5)C3)C4)C(=O)N(Cc3cccc4ccccc34)C1=C[C@H](C1CCCC1)O[C@@H]2C | . | . | . | . | - | - | . | .
Cc1cc(N2CCCC2=O)cc(C)c1S(=O)(=O)NCCOc1ccc(C(C)(C)C)cc1 | - | - | - | - | 44 | - | - | -
CCCNC1=C(N(C(C)=O)c2cccc(F)c2)C(=O)c2ccccc2C1=O | - | - | 79 | - | 57 | 58 | - | -
C=C1C(=O)O[C@@H]2C[C@@H](C)[C@@H]3C=CC(=O)[C@@]3(C)[C@@H](OC(C)=O)[C@H]12 | . | - | . | . | 86 | 83 | 94 | 105
Cc1cc(Nc2ccccc2)nc(NCc2ccccc2)n1 | - | - | - | - | 37.8 | - | - | -
COc1ccc(/C=C/C(=O)Nc2ccc(C)c(S(=O)(=O)N3CCOCC3)c2)cc1 | - | - | - | - | 68.5 | - | - | -
O=C(c1ccc2c3c(cccc13)CC2)C1CCCN(Cc2ccncc2)C1 (stereo not drawn) | - | - | - | - | 52.9 | - | 18.9 | -
CCN(Cc1ccccc1)C(=O)Nc1c(Cl)cccc1Cl | . | - | . | . | - | - | . | .
O=C(NC1CC[C@@]23CCCN2C(=O)CCC[C@H]3C1)c1ccccc1 (stereo partly drawn) | . | . | . | . | - | . | . | .
Cc1nnc(NC(=O)CSc2nc3ccccc3o2)s1 | - | - | - | - | - | - | . | .
